Reference: PubChem BioAssay (EPA / NIEHS)
Results filed as inconclusive are left out. Activity calls are given as the source filed them. The calls were made as follows, unless noted: active = hit-call score of the fitted dose curve at least 0.9, where 1 is the maximum; inconclusive = response in the unintended direction; inactive = score below 0.9.

How the values were obtained:
[1] = IUF_NPC2c_oligodendrocyte_migration_120hr: Leibniz Research Institute for Environmental Medicine (IUF) 120-hour Neural Progenitor Cell Migration Assay for Oligodendrocyte Migration (NPC2c) (AID 2284297; active = hit-call score of the fitted dose curve at least 0.9, where 1 is the maximum; inactive = score below 0.9;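 also: O4-positive oligodendrocyte migration distance divided by radial glia migration distance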)
How it was run: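 Exposure runs 5 days from differentiation onset at 37C, seven concentrations plus solvent control, DMSO at most 0.1%, applied to primary hNPC spheres on laminin. After fixation, O4 immunostaining gives oligodendrocyte distance from the sphere core, relative to radial glia migration.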

[2] = IUF_NPC2a_radial_glia_migration_120hr: Leibniz Research Institute for Environmental Medicine (IUF) 120-hour Neural Progenitor Cell Migration Assay for Radial Glia Migration (NPC2a) (AID 2284298; active = hit-call score of the fitted dose curve at least 0.9, where 1 is the maximum; inactive = score below 0.9)
How it was run: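 Migration distance in um, sphere core edge to migration-area edge, derived by nuclei-density algorithm from Hoechst images after 120 h compound exposure. Primary hNPC spheres differentiated on poly-D-lysine/laminin in N2 medium, 37C; medium half-replaced day 3.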

[3] = IUF_NPC2a_radial_glia_migration_72hr: Leibniz Research Institute for Environmental Medicine (IUF) 72-hour Neural Progenitor Cell Migration Assay for Radial Glia Migration (NPC2a) (AID 2284299; active = hit-call score of the fitted dose curve at least 0.9, where 1 is the maximum; inactive = score below 0.9)
How it was run: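 Radial glia migration (µm, sphere core edge to migration front, four directions averaged) from brightfield images at 72 h; hNPC spheres differentiating on PDL/laminin in N2 medium, compound exposure at 7 concentrations from plating.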

[4] = IUF_NPC2b_neuronal_migration_120hr: Leibniz Research Institute for Environmental Medicine (IUF) 120-hour Neural Progenitor Cell Migration Assay for Neuron Migration (NPC2b) (AID 2284300; active = hit-call score of the fitted dose curve at least 0.9, where 1 is the maximum; inactive = score below 0.9)
How it was run: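 TUBB3-positive neurons are imaged after 120 h of differentiation, and their mean distance from the sphere edge is normalised to radial glia migration. Single 0.3 mm fetal hNPC spheres on poly-D-lysine/laminin received 7 compound concentrations, ≤0.1% DMSO, refreshed at day 3.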

[5] = IUF_NPC3_neuronal_differentiation_120hr: Leibniz Research Institute for Environmental Medicine (IUF) 120-hour Neuronal Differentiation Assay (NPC3) (AID 2284301; active = hit-call score of the fitted dose curve at least 0.9, where 1 is the maximum; inactive = score below 0.9)
How it was run: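 hNPC spheres, PDL/laminin, DMEM/F12 3:1 + 1% N2, 37C, 5% CO2; 7 concentrations + solvent control, 5 d exposure, half-change day 3. Fix 120 h; TUBB3/Hoechst ICC, CNN neuron calling; % neurons vs nuclei, DMSO-normalized.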

[6] = IUF_NPC4_neurite_length_120hr: Leibniz Research Institute for Environmental Medicine (IUF) 120-hour Neuronal Morphology Assay for Neurite Length (NPC4) (AID 2284302; active = hit-call score of the fitted dose curve at least 0.9, where 1 is the maximum; inactive = score below 0.9)
How it was run: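 hNPC spheres (0.3 mm, fetal brain GW 16-19) on PDL/laminin, DMEM:F12 3:1 + 1% N2, 37C 5% CO2; 7 concs + solvent control, day 0-5, half medium change d3; fix 120 h, TUBB3 ICC, mean neurite length um vs DMSO.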

[7] = IUF_NPC5_oligodendrocyte_differentiation_120hr: Leibniz Research Institute for Environmental Medicine (IUF) 120-hour Oligodendrocyte Differentiation Assay (NPC5) (AID 2284304);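 also: primary human fetal neural progenitor spheres plated to migrate and differentiate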
How it was run: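 Oligodendrocyte differentiation scored as O4-positive cells, found by CNN image analysis, as percent of Hoechst-stained nuclei in the migration area. Scoring followed 5 days of exposure of plated hNPC neurospheres differentiating in DMEM/F12 N2 medium at 37C, with compound refreshed at day 3.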

[8] = IUF_NPC4_neurite_area_120hr: Leibniz Research Institute for Environmental Medicine (IUF) 120-hour Neuronal Morphology Assay for Neurite Area (NPC4) (AID 2284305)
How it was run: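 hNPC spheres on PDL/laminin, N2 medium, 37C/5% CO2; dosed day 0, half-medium refresh day 3; fixed 120 h; TUBB3/Hoechst ICC, high-content imaging; neurite area = mean pixels per neuron (nuclei excluded); DMSO baseline, max 0.1%.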

[9] = IUF_NPC2-5_cytotoxicity_72hr: Cytotoxicity Assessment at 72 hours in the Leibniz Research Institute for Environmental Medicine (IUF) Neural Progenitor Cell Migration and Differentiation Assay for Cytotoxicity (NPC2-5) (AID 2284306);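 also: LDH release into supernatant measured by resorufin fluorescence marking membrane damage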
How it was run: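 hNPC spheres (0.3 mm), PDL/laminin, DMEM/F12 3:1 + 1% N2; cpd from d0, 7 concs + SC, DMSO max 0.1%; half-medium refresh d3. Readout: supernatant LDH via resorufin fluorescence (RFU), 72 h; gain-of-signal fit.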

[10] = IUF_NPC2-5_cytotoxicity_120hr: Cytotoxicity Assessment at 120 hours in the Leibniz Research Institute for Environmental Medicine (IUF) Neural Progenitor Cell Migration and Differentiation Assay (NPC2-5) (AID 2284307);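 as to AC50: LDH released into supernatant as membrane damage marker via resorufin fluorescence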
How it was run: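 Membrane-integrity loss measured as LDH activity in medium supernatant via resazurin-to-resorufin fluorescence after 120 h exposure. hNPC spheres from GW 16-19 fetal cortex differentiated on poly-D-lysine/laminin, 37C, medium half-refreshed day 3; seven concentrations, DMSO max 0.1%.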

[11] = IUF_NPC2-5_cell_number_120hr: Cell Number Assessment at 120 hours in the Leibniz Research Institute for Environmental Medicine (IUF) Neural Progenitor Cell Migration and Differentiation Assay (NPC2-5) (AID 2284308; active = hit-call score of the fitted dose curve at least 0.9, where 1 is the maximum; inactive = score below 0.9;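 also: count of Hoechst-stained nuclei in migration zone around plated human neural progenitor spheres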)
How it was run: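 Counting of all Hoechst-stained nuclei in the migration area at 120 h, versus DMSO control. Primary hNPC spheres differentiated on poly-D-lysine/laminin in N2 medium at 37C, dosed from day 0 (7 concentrations, DMSO ≤0.1%), half-refed day 3.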

[12] = IUF_NPC2-5_viability_120hr: Viability Assessment at 120 hours in the Leibniz Research Institute for Environmental Medicine (IUF) Neural Progenitor Cell Migration and Differentiation Assay (NPC2-5) (AID 2284312; active = hit-call score of the fitted dose curve at least 0.9, where 1 is the maximum; inactive = score below 0.9)
How it was run: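 Human fetal neural progenitor spheres (0.3 mm) plated on poly-D-lysine/laminin in N2 differentiation medium, exposed 120 h with half-medium refresh at day 3. Viability by alamar blue resazurin fluorescence; 7 concentrations, DMSO max 0.1%.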

[13] = test system: IYD (gene 389434); assay: CCTE_GLTED_hIYD: CCTE's human Iodotyrosine Deiodinase (xIYD) Inhibition Assay, Great Lakes Toxicology and Ecology Division (GLTED) Lab (AID 2284317);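 also: cell-free human IYD enzyme made in baculovirus insect cells; iodide freed from monoiodotyrosine measured by cerium arsenite color change at 420 nm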
How it was run: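 In the IYD assay, iodide released from MIT by insect-cell-expressed human enzyme was quantified after 3 h via Sandell-Kolthoff rate at 420 nm, with plate-wise normalization to MNT and solvent controls.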

[14] = CCTE_Mundy_HCI_Cortical_Synap_Neur_Matur_NeuronCount: CCTE's Synaptogenesis and Neurite Maturation Assay in rat cortical cells for Neuron Count, Mundy Lab (AID 2284242);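 as to AC50: hits reduce neuron count versus DMSO baseline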
How it was run: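 Neuron counts come from automated high-content imaging of Hoechst nuclei and MAP2/synaptophysin immunostaining at DIV 12, with loss of signal judged against DMSO. Cultures of rat cortical cells had glial growth arrested by AraC at DIV 5; chemical exposure began DIV 7.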

[15] = VALA_TUBHUV_Agonist_CellCount: Viability Assessment in the VALA Sciences human Umbilical Vein Endothelial Tubule Formation (TUBHUV) Agonism Assay (AID 2284309)
How it was run: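 Viability endpoint by fluorescent imaging of fixed nuclear/CD31-stained HUVEC–HDF co-cultures. Readout is cell count, fitted upward against 0.1% DMSO. Compound exposure was 72 h in 10 ng/ml VEGF, after 3-day co-culture priming.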

[16] = VALA_TUBIPS_Antagonist_TubuleLength: VALA Sciences human iPS-derived Endothelial Tubule Formation (TUBIPS) Antagonist Assay (AID 2284313)
How it was run: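 Tubule length was quantified by high-content imaging of CD31- and nuclear-stained cells, with 0.1% DMSO as neutral and 100 uM suramin as inhibition control. Compounds were applied for 3 days, in 10 ng/ml VEGF, to cultures pre-grown 3 days.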

[17] = VALA_MIGHUV2_CellCount: Viability Assessment in the VALA Sciences human Umbilical Vein Endothelial Cell Migration (MIGHUV) Assay, Area of Scratch Wound after Recovery (AID 2284314)
How it was run: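 Viability read-out: Hoechst-stained nuclei counted by fluorescence imaging after a 24 h recovery period in fixed, scratched HUVEC plates. Compound was dosed within 30 min of scratching at six concentrations (triplicate); DMSO at 0.1 % served as baseline.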

[18] = VALA_MIGHUV2_Bcatenin: VALA Sciences human Umbilical Vein Endothelial Cell Migration (MIGHUV) Assay, Nuclear Translocation of beta-Catenin after Recovery (AID 2284315)
How it was run: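 Nuclear beta-catenin imaged by immunofluorescence with Hoechst counterstain in fixed HUVEC, 24 h after scratch wounding and chemical addition. Six-point concentration-response in triplicate; activity scored as signal increase over 0.1% DMSO vehicle.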

[19] = VALA_MIGHUV2_WoundArea: VALA Sciences human Umbilical Vein Endothelial Cell Migration (MIGHUV) Assay, Area of Scratch Wound after Recovery (AID 2284316)
How it was run: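 Wound-area endpoint read by fluorescence imaging of Hoechst-stained nuclei after a 24 h recovery period following scratch of HUVEC monolayers (9000 cells/well). Chemicals dosed within 30 min post-scratch, triplicate 6-point series, 0.1% DMSO vehicle; Cytochalasin D positive control.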

[20] = VALA_TUBHUV_Antagonist_CellCount: Viability Assessment in the VALA Sciences human Umbilical Vein Endothelial Tubule Formation (TUBHUV) Antagonism Assay (AID 2284310)
How it was run: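 Read-out is imaged cell count after nuclear and CD31 staining, fitted against 0.1% DMSO vehicle. Compounds were added for 3 days, in 10 ng/ml VEGF assay medium, to HUVEC–HDF co-cultures pre-grown 3 days.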

With `CC(C)(c1cc(Br)c(O)c(Br)c1)c1cc(Br)c(O)c(Br)c1` the AC50 [1] was 3.61 µM (active), the AC50 [2] was 3.14 µM (active) and the AC50 [3] was 3.76 µM (active). The AC50 [4] was 5.12 µM (active), the AC50 [5] was 5.06 µM (active) and the AC50 [6] was 3.33 µM (active). For the same molecule, the AC50 [7] was 0.628 µM (active), the AC50 [8] was 5.13 µM (active) and the AC50 [9] was 4.45 µM (active). For the same molecule, the AC50 [10] was 3.04 µM (active), the AC50 [11] was 2.79 µM (active) and the AC50 [12] was 2.94 µM (active). The AC50 [13] was 66.2 µM (active).

For `CC/C(=C(/CC)c1ccc(O)cc1)c1ccc(O)cc1`, the AC50 [14] was 14 µM (active).

For `O=C1O[C@H]([C@@H](O)CO)C(O)=C1O`, the outcome [1] was “inactive”, the outcome [2] was “inactive” and the outcome [3] was “inactive”. For the same molecule, the outcome [4] was “inactive”, the outcome [5] was “inactive” and the outcome [6] was “inactive”. The outcome [8] was “inactive”, the outcome [9] was “inactive” and the outcome [10] was “inactive”. For the same molecule, the outcome [11] was “inactive” and the outcome [12] was “inactive”.

With `CCCCCCCCCCCC[N+](C)(C)C` the outcome [13] was “inactive”.

In the case of `CCCCCCCCOC(=O)c1cc(O)c(O)c(O)c1`, the AC50 [15] is reported as 76.4 µM (active), the outcome [16] is reported as “inactive” and the outcome [17] is reported as “inactive”. For the same molecule, the AC50 [18] was 79.9 µM (active), the outcome [19] was “inactive” and the AC50 [13] was 77 µM (active).

With `CCN(Cc1cccc(S(=O)(=O)O)c1)c1ccc(C(=C2C=CC(=[N+](CC)Cc3cccc(S(=O)(=O)O)c3)C=C2)c2ccccc2S(=O)(=O)[O-])cc1` the AC50 [13] was 100 µM (active).

For `CN1C(=O)CC[C@H]1c1cccnc1`, the outcome [14] was “inactive”.

With `CC(C)(C)c1csc(-c2cc3cc(OCc4ccccc4CC(=O)O)ccc3o2)n1` the AC50 [13] was 68.7 µM (active).

With `CN(C)c1ccc(C(=C2C=CC(=[N+](C)C)C=C2)c2ccc(N(C)C)cc2)cc1` the outcome [13] was “inactive”.

In the case of `O=C(Nc1ccc(Cl)cc1)Nc1ccc(Cl)c(Cl)c1`, the outcome [15] is reported as “inactive”, the outcome [20] is reported as “inactive” and the outcome [16] is reported as “inactive”. For the same molecule, the outcome [17] was “inactive”.

For `Cc1oc2c(NC(=O)c3c(Cl)cccc3Cl)cccc2c1C(C)(C)O`, the outcome [13] was “inactive”.

For `CN(C[C@@H](CC[N+]12CCC(C3CCCCC3)(CC1)CC2)c1ccc(Cl)c(Cl)c1)C(=O)c1cc(C(F)(F)F)cc(C(F)(F)F)c1`, the AC50 [13] was 45.2 µM (active).

With `CCOC(=O)O[C@H](C)OC(=O)c1ccc2c(c1)cc(C(=O)NC1CCN(C(C)C)CC1)n2Cc1cc(-c2ccc(Cl)s2)on1` the AC50 [13] was 56.4 µM (active).

For `O=c1c(-c2ccc(O)cc2)coc2cc(O)cc(O)c12`, the outcome [13] was “inactive”.

With `Clc1cc(Cl)c2c(c1)N=C1CCCCCN1C2` the outcome [13] was “inactive”.
